# PubChem BioAssay (NCI)
# This is part of a sample that, as a whole, favours compounds with a hit. Of some 83,000 tested, about 20% had one in any assay.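 The test compound was applied at a single concentration to cells in 96-well plates for 48 hours, and percent growth was recorded.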 A number with no mark means an inactive call. Activity calls are given as the source filed them. How the source made its calls: active means growth percent below 10; inactive means the rest.
# Key:
# Assay in all cases: NCI-60 one-dose screen, 48 h (100 = growth as untreated, 0 = no growth, -100 = all killed)
# Conditions in all cases: 10 µM unless noted
# [1] = system: NCI-H226 lung
# [2] = system: NCI-H322M lung
# [3] = system: HOP-62 NSCLC
# [4] = system: NCI-H460 lung
# [5] = system: NCI-H522 lung
# [6] = system: A549/ATCC NSCLC
# [7] = system: 786-0 renal
# [8] = system: COLO 205 colon
# [9] = system: HOP-92 NSCLC
SMILES,growth [1] [%],growth [2] [%],growth [3],growth [4],growth [5],growth [6] [%],growth [7],growth [8],growth [9]
Cc1cccc(NC(=O)CN2CCN(c3ncnc4c3cnn4-c3ccccc3)CC2)c1,84.8,91.3,96.2%,73%,-39.6% (active),97,98.1%,109%,–
O=C(c1ccccc1)c1ccc2nc(-c3cccc(Cl)c3)[nH]c2c1,105,105,107%,111%,101%,104,100%,116%,111%
Cn1cc(-c2nc(N)nnc2-c2c[nH]c3ccc(Br)cc23)c2cc(Br)cnc21,11.9,37.8,17.8%,-25% (active),-47.4% (active),12.5,-10.9% (active),-85.3% (active),-6.93% (active)
COc1ccc(Cc2nn(CC(=O)N/N=C/c3ccc(F)cc3)c(=O)c3c(C)noc23)cc1,27.4,37.1,-53.1% (active),13.3%,64.5%,14,-20.9% (active),59.3%,-20.5% (active)
O=C(c1ccccc1)C(c1c[nH]c2ccccc12)c1c[nH]c2ccccc12,41.7,96.5,83.5%,29.8%,35.9%,70.2,78.7%,58.5%,76.7%
C#C[C@]1(O)CC[C@H]2[C@@H]3CC=C4c5sc(-c6ccc([N+](=O)[O-])cc6)nc5CC[C@]4(C)[C@H]3CC[C@@]21C,71.6,25.5,23.5%,-47.9% (active),-5.59% (active),29.6,18.3%,-70% (active),42.9%
